Screening data from PubChem BioAssay.
Many of the other results were omitted from the sample, so hits are more common in it than they were.
ER stress death: ER stress cell death inhibition | AID 1010 | CSM14.1 thapsigargin ER stress survival, ATP luminescence | relative survival (cellular ATP), % at 15 µg/mL (by protocol) | hit rate 0.33% among 48,000;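 active = survival measured by cellular ATP above 50% at 15 µg/ml in the first screen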;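 note: cell death triggered by about 15 µM thapsigargin; ATP read 24 h after thapsigargin was added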
Of the large screens only hits and unclear results are named; the others gave an inactive call.

O=C1NC(=O)N(c2ccccc2Cl)C(=O)/C1=C\C=C\c1ccco1	none
CCOc1ccccc1CN(CCc1ccc2c(c1)OCO2)Cc1ccncc1	ER stress death 103
CC1=C(C(=O)c2ccccc2)C(c2ccc(F)cc2)NC(=O)N1 (stereo unspecified)	none
COc1ccc(/C=C2\C(=O)NC(=O)N(c3ccc(F)cc3)C2=O)cc1OC	none
COc1ccc(C(=O)N2CCN(Cc3cc(OC)c(O)c(OC)c3)CC2)cc1	none
CCN1C(=O)c2cccc3c(NC(=O)c4ccc(S(=O)(=O)N5CCCCCC5)cc4)ccc1c23	ER stress death 96.4
O=C(c1ccc([N+](=O)[O-])cc1)N1CCN(Cc2cccc3ccccc23)CC1	ER stress death 63.3
Cc1ccccc1C(=O)NNC(=O)c1ccco1	none
COc1cc(/C=C2/S/C(=N\S(=O)(=O)c3ccccc3)NC2=O)ccc1O	none
c1ccc(Oc2cccc(CN3CCN(Cc4ccccn4)CC3)c2)cc1	none
Cc1nnc(SCC(=O)N2c3ccccc3C(C)(c3ccc(Br)cc3)CC2(C)C)s1 (stereo unspecified)	none
COC(=O)C1=C(C)N(Cc2ccc(OC)cc2)C(=O)/C1=C\c1ccc([N+](=O)[O-])cc1	none
Cc1ccc(/C(N)=N/OC(=O)COc2ccccc2)cc1	none
CC(C)OCC(O)Cn1c2ccccc2c2ccccc21 (stereo unspecified)	none
COc1ccc(C(=O)Nc2ccc(C)cc2C)cc1OC	none
CC1(c2ccccc2)CC(C)(C)N(C(N)=O)c2ccccc21 (stereo unspecified)	none
O=C(CCCOc1ccccc1)Nc1ccc(OCc2ccccc2)cc1	none
Cc1cc(C)cc(NS(=O)(=O)c2ccc3ccccc3c2)c1	none
COc1ccc(C2Nc3ccccc3C(=O)N2c2ccccc2)cc1COc1ccc(NC(C)=O)cc1 (stereo unspecified)	ER stress death 87.0
COc1ccc(N(Cc2ccc(C(=O)NCc3ccccc3)cc2)S(=O)(=O)c2ccccc2)cc1	none
O=c1/c(=C\c2ccc(OCc3ccccc3)c(Br)c2)sc2nc3ccccc3n12	none
COC(=O)/C(=C\C=C\N(C)c1ccccc1)C(C)=O	none
COc1ccc(OC)c(CN2CCN(C(=O)c3ccc(OC)c(OC)c3)CC2)c1	none
CSc1nc(NC(N)=O)c2c3c(sc2n1)CC(C(C)(C)C)CC3 (stereo unspecified)	ER stress death 58.4
O=C(NCc1ccc(Cl)c(Cl)c1)c1ccccc1F	none
Nc1cc(-c2ccc(Br)cc2)nn1Cc1ccc(Cl)cc1	none
COC(OC)C12c3ccccc3C(c3ccccc31)C1C(=O)N(c3cccc(Cl)c3)C(=O)C12 (stereo unspecified)	none
O=C(O)C1C2C=CC(O2)C1C(=O)N1CCN(C(c2ccccc2)c2ccccc2)CC1 (stereo unspecified)	none
Cc1ccc(NC(=O)CC2SC(=Nc3ccccc3)N(c3ccccc3)C2=O)cc1 (stereo unspecified)	none
Cc1cc2nc(-c3ccc(C)c(NC(=O)/C=C/c4ccco4)c3)oc2cc1C	none
COc1ccc(C2Nc3ccc(C(=O)c4ccccc4)cc3NC3=C2C(=O)CCC3)cc1 (stereo unspecified)	none
COc1cc(CN2CCN(C(=O)c3ccc(-c4ccccc4)cc3)CC2)cc(OC)c1OC	ER stress death 75.2
CCOc1cc(C(=O)Nc2ccccc2Br)cc(OCC)c1OCC	none
COC(=O)/C(=N/O)c1c[nH]c2ccccc12	none
CCOC(=O)/C(C(C)=O)=C(\C=C\N(C)C)N(C)C	none
COC(=O)CCC(=O)Nc1ccc(C)cc1C	none
CCCC(=O)NNC(=O)c1ccccc1C	ER stress death 64.8
CC(=O)N(Cc1ccc2c(c1)OCO2)C1CC(=O)N(c2ccc(Br)cc2)C1=O (stereo unspecified)	none
COc1cccc(CN2CCN(C(=O)c3ccc(-c4ccccc4)cc3)CC2)c1	ER stress death 92.8
Cc1ccc(-n2c(C)cc(/C=N/NC(=O)c3ccncc3)c2C)cc1C	ER stress death 67.1
O=C1CS/C(=N\N=C/c2ccc(OCc3c(F)cccc3Cl)cc2)N1	none
COc1ccc(N2C(=O)c3ccccc3NC2c2ccc(OC)c(CN3C(=O)c4ccccc4C3=O)c2)cc1 (stereo unspecified)	none
O=C(c1ccc(F)cc1)N1CCN(Cc2cccc(Oc3ccccc3)c2)CC1	none
O=S(=O)(Nc1ccc(N2CCCCC2)cc1)c1ccc(Cl)cc1	none
COc1ccc(OC)c(NC(=O)C(=O)N/N=C/c2ccc(OC)cc2OC)c1	none
Cc1ccc(Br)cc1S(=O)(=O)N1CCOCC1	none
Oc1ccc(C=Nc2cc(Cl)ccc2O)cc1	none
COc1cc(C(=O)N/N=C/C2CC=CCC2)ccc1O (stereo unspecified)	none
Cc1ccccc1C(=O)Nc1cccc(NC(=O)COc2ccc(Cl)cc2Cl)c1	none
CCOC(=O)COc1ccc(/C=C2\C(=O)NC(=O)N(c3ccc(C(C)(C)C)cc3)C2=O)cc1OC	none
COc1ccc(C(=O)Nc2ccc(S(=O)(=O)NC(C)=O)cc2)cc1OC	none
COc1ccccc1CNC(=O)c1ccc(OC)c(OC)c1	none
C=CCn1c(SCC(=O)N2c3ccccc3C(C)(c3ccccc3)CC2(C)C)nnc1-c1ccncc1 (stereo unspecified)	ER stress death 76.2
CCOc1ccccc1NC(=O)c1c(NC(=O)c2cccc(F)c2)sc2c1CCCCC2	ER stress death 53
COc1ccccc1NC(=O)CC1S/C(=N\N=C(/C)c2cccc(NC(C)=O)c2)NC1=O (stereo unspecified)	none
COc1ccc(C(=O)N2CCN(Cc3cccc(C)c3)CC2)cc1	none
CCN1C(=O)c2cccc3c(NC(=O)c4ccc(Oc5ccccc5)cc4)ccc1c23	none
CCc1ccc(-n2c(C)cc(/C=N/NC(=O)c3ccncc3)c2C)cc1	none
COc1cccc(CN2CCN(C(=O)c3ccccc3)CC2)c1OC	none
COc1cccc(CN2CCN(C(=O)c3ccc(-c4ccccc4)cc3)CC2)c1OC	ER stress death 113.1
On1c(-c2ccccc2F)nc2c1CCc1nonc1-2	none
CCOc1ccccc1NC(=O)c1c(NC(=O)c2ccc(C)cc2)sc2c1CCCC2	none
COCCNC(=S)Nc1c(C)n(C)n(-c2ccccc2)c1=O	none
COc1ccc(C2CC(=O)C3=C(C2)Nc2ccccc2NC3c2c(F)cccc2Cl)cc1 (stereo unspecified)	none
O=C(CC1SC(=Nc2ccccc2)N(c2ccccc2)C1=O)Nc1ccc(F)cc1 (stereo unspecified)	none
O=C(Nc1ccc(Cl)c(Cl)c1)c1ccc([N+](=O)[O-])o1	none
COc1ccccc1CNC(=O)c1ccc(F)cc1	ER stress death 100.5
O=C1CC(c2ccc(Cl)cc2)CC2=C1C(c1ccccc1F)Nc1ccccc1N2 (stereo unspecified)	none
O=C1CC(c2ccccc2)CC2=C1C(c1cccc(Cl)c1Cl)Nc1ccccc1N2 (stereo unspecified)	none
O=C1CC(c2ccccc2)CC2=C1C(c1c(F)cccc1Cl)Nc1ccccc1N2 (stereo unspecified)	ER stress death 105.4
CCOc1ccc(C(=O)Nc2cc(Cl)cc(Cl)c2)cc1Cl	none
O=C(c1ccc([N+](=O)[O-])cc1)N1CCN(Cc2ccccn2)CC1	none
Cc1cc(NC(=O)c2ccc(C(C)(C)C)cc2)ccc1NC(=O)c1ccco1	none
Cc1cccc(C)c1-n1c(C)cc(/C=N/NC(=O)c2ccncc2)c1C	none
CCOc1ccc(C2Nc3ccc4ccccc4c3C3=C2C(=O)CC(C)(C)C3)cc1OC (stereo unspecified)	none
COc1ccc(OC)c(CN2CCN(C(=O)c3ccc(-c4ccccc4)cc3)CC2)c1	ER stress death 104.1
Ic1ccccc1NCn1nnc2ccccc21	none
COc1ccc(N(CC(=O)Nc2ccc(Cl)cc2)S(C)(=O)=O)c(OC)c1	none
CCOc1ccc(-c2nnc(-c3ccc4c(c3)OCO4)o2)cc1	none
C[n+]1ccccc1/C=C/c1ccc(O)cc1	none
O=C(c1ccc(F)cc1)N1CCN(Cc2ccc(Cl)cc2)CC1	none
O=C1/C(=C/c2ccc(-c3ccc([N+](=O)[O-])cc3)o2)SC(=S)N1Cc1ccco1	ER stress death 56.5
